# From PubChem BioAssay
# RORgamma inh = inhibitors of mouse ROR gamma transcriptional activity | Potency, µM (top dose mostly 53.6 µM), hits mostly inhibitors | hit rate 5.4% among 310,000 | Drosophila S2 Gal4-RORgamma UAS-luciferase reporter, 20 h | P51450; note: nearly all actives have a fitted effect of over 60% in size
# Target sequence (P51450 whole entry, looked up, the tested form may be a part): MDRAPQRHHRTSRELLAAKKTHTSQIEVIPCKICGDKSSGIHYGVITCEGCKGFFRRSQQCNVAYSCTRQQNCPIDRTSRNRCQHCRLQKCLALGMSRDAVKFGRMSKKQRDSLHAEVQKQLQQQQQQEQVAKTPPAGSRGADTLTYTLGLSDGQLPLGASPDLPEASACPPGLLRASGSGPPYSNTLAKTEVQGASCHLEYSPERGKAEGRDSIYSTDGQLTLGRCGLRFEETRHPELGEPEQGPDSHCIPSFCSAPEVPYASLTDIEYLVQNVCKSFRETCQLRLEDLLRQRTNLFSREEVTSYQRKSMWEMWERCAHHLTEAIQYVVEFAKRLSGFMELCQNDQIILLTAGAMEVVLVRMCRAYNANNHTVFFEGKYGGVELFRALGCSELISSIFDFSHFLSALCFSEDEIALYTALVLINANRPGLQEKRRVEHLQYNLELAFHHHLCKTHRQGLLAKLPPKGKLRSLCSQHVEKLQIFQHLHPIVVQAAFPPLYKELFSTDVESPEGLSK
#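 Schneider cells (Drosophila), stable Gal4 DBD–ROR gamma + UAS-luc; 1 hr cmpd preincubation; Cu2+ induction 700 uM final; 20 hr ambient; luminescence.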
# LDHA block = LDHA (human) enzyme inhibition | P00338 | activity change, % (values are at about 110 or 230 µM) | purified LDHA, NADH/diaphorase-resazurin fluorescence; hits give low values | hit rate 0.15% among 480,000 | AID 1347041; in the data active = activity change below about -30%; inconclusive = mostly about -25% to -30%
#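 Enzyme activity of human lactate dehydrogenase 5 (2 nM; 0.06 mM NADH, 0.2 mM pyruvate, 5 min, RT) is measured via a resazurin/diaphorase fluorescence readout of residual NADH.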
# TDP1 cell CPT = DT40-hTDP1 cell growth loss with CPT. hit rate 12% among 420,000. AID 686979. Potency, µM (highest dose often 46.2 µM), hits mostly inhibitors. chicken DT40 Tdp1-/-;hTDP1 cells + 20 nM CPT, ATP luminescence, 48 h; note: nearly all actives have a fitted effect of over 55% in size
#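 Chicken DT40 Tdp1-/- cells complemented with human TDP1, 400 cells/well, exposed to compounds plus 20 nM camptothecin for at least 48 h at 37 C; viability read as ATP content by CellTiter-Glo luminescence.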
# DT40 TDP1 no CPT = qHTS for Inhibitors of human tyrosyl-DNA phosphodiesterase 1 (TDP1): qHTS in cells in absence of CPT. DT40 Tdp1-/- hTDP1 cells, no CPT, ATP luminescence, 48 h. Potency, µM (titrated, usually from 46.2 µM), most hits filed as inhibitors. hit rate 15% among 420,000. AID 686978, 2013; note: nearly all actives have a fitted effect of over 55% in size
#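 Camptothecin absent (DMSO only). Human TDP1-complemented DT40 knockout cells, 400 cells/well, 37 °C for minimum 48 hr; ATP measured via CellTiter-Glo, 30 min dark incubation, luminescence.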
# IL1B secr inh = inhibitors of inflammasome signaling (IL-1 beta secretion); hit rate 4.7% among 360,000; THP-1 LPS/ATP IL-1B secretion, AlphaLISA, 16 h; hits give low values; activity change, % at 57.5 µM; in the data active = activity change below about -50%; inconclusive = mostly about -30% to -49%
#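 THP-1 cells pretreated 1 hr with compounds (up to 57.5 uM final), then stimulated with LPS (250 ng/mL final) plus ATP (1.25 mM final); secreted IL-1B measured by AlphaLISA after 16 hr, decreased signal indicating inhibition.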
# Gal4-VP16 FLuc = Gal4-VP16 reporter inhibition counter-screen. Drosophila S2 Gal4-VP16 UAS-luciferase, luminescence, 20 h. Potency, µM (highest dose often 53.6 µM), actives largely listed as inhibitors. hit rate 3.5% among 310,000. AID 2546;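 note: Gal4-VP16 expression switched on by copper sulfate through the metallothionein promoter; nearly all actives have a fitted effect of over 50% in size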
# Hits are given with their value; - = inactive; ? = inconclusive; . = not tested or not shown; ! = repeats disagree. Rows were chosen to be rich in hits. Some 18% of all compounds tested hit in one or more screens of this group. Unless noted, calls come from the whole dose curve; as a rule, active = well fitted curve in the direction sought with a large enough effect; inconclusive = small, poorly fitted or top-dose-only effect, or another doubt; inactive = no such curve, though single readings can be large; an effect the other way counts as inactive or inconclusive.
SMILES,RORgamma inh,LDHA block,TDP1 cell CPT,DT40 TDP1 no CPT,IL1B secr inh,Gal4-VP16 FLuc
CCc1ccc(NC(=O)CC2C(=O)N(c3ccc(OC)cc3)C(=O)N2Cc2cccs2)cc1 (configuration not stated),.,-,?,?,.,.
Cc1ccc(C)c(NC(=O)/C=C/c2cccs2)c1,.,-,.,.,.,.
CC(=O)Nc1cccc(NC(=O)CSc2nc(C3CC3)nc3ccccc23)c1,-,-,4.11µM,7.31µM,-79.4,-
CN1CCN(CCCNC(=O)c2nc3ccccc3c(=O)[nH]2)CC1,.,-,.,.,.,.
COc1cc2c(cc1OC)C(C)N(CC(=O)Nc1ccc(C)c(S(=O)(=O)N3CCOCC3)c1)CC2 (configuration not stated),-,-,?,16µM,-,-
CCOC(=O)c1c(S(=O)(=O)N2CCCC(C(=O)Nc3ccc(C)cc3C)C2)c(C)n(CC)c1C (configuration not stated),.,-,?,?,.,.
CCc1cccc(C)c1NC(=O)CN(C)Cc1ccc(Br)cc1,-,-,21µM,?,-57,-
COc1ccc(/C=N\NC(=O)c2sccc2C)cc1Cn1nc(C)cc1C,?,-,7.3µM,?,-,?
O=C1c2[nH]nc(-c3ccccc3O)c2C(c2ccc(Cl)cc2)N1CCc1ccccc1 (configuration not stated),.,-,20.6µM,16.4µM,.,.
Cc1cc(=O)[nH]c(SCC(=O)N2CCC(Cc3ccccc3)CC2)n1,-,-,-,-,?,-
CN(C)c1cnn(-c2ccccc2)c(=O)c1Cl,-,-,-,-,-,-
O=C(O)C(C(=O)/C=C/c1ccco1)=C1SCCS1,-,-,-,?,-,-
CCCCN(c1ccccc1)S(=O)(=O)c1cccc(C(=O)O)c1,-,-,-,-,-,-
CSc1nc(C(C)C)ccc1CNC(=O)CC(C)c1ccccc1 (configuration not stated),-,-,-,23µM,-,-
COc1ccc(C(=O)NC(C(=O)N2CCN(C/C=C/c3ccccc3)CC2)C(C)C)cc1 (configuration not stated),.,-,18µM,?,-,.
CCn1cc(C(=O)O)c(=O)c2cnc(N3CCN(C(=S)Nc4ccc(F)cc4)CC3)nc21,-,-,-,-,-,-
CC(C)=N/N=C1/NC(=O)C(c2ccccc2)S1 (configuration not stated),.,-,?,16.4µM,-,.
Cc1cccc(NC(=O)CSCC(=O)Nc2cccc(S(=O)(=O)N3CCCCCC3)c2)c1,.,-,-,?,-,.
O=C1CC(C(=O)Nc2ccc3c(c2)OCCO3)c2c(nc(N3CCc4ccccc4C3)[nH]c2=O)N1 (configuration not stated),.,-,.,.,.,.
C/C(N)=C(/C#N)C(=O)CSc1nnnn1-c1ccc(C)cc1C,-,-,23.1µM,13µM,-,12.6µM
Cc1ccc(CSc2nnc(SCC(=O)N/N=C/C=C/c3ccco3)s2)cc1,7.1µM,-,?,?,-,11µM
COc1ccc(-c2[nH]ncc2CNC(C)c2ccccc2Cl)cc1F (configuration not stated),-,-,16µM,23µM,-,-
CC(=O)c1cccc(-c2ccnc3c2CC(C(=O)NCc2ccc(N4CCN(C)CC4)cc2)O3)c1 (configuration not stated),.,-,-,?,-,.
O=C(COc1ccc2c3c(c(=O)oc2c1)CCCC3)N1CCN(c2ccc(F)cc2)CC1,-,-,23µM,?,-,-
CCOc1ccc(NC(=O)C(NS(=O)(=O)c2cccc3nsnc23)c2ccccc2)cc1 (configuration not stated),.,-,?,?,.,.
SMILES,RORgamma inh,LDHA block,TDP1 cell CPT,DT40 TDP1 no CPT,IL1B secr inh,Gal4-VP16 FLuc
COC(=O)c1ccc(C)c(NC(=O)c2cc(=O)c3cc(C)ccc3o2)c1,.,-,.,.,.,.
CCOC(=O)C(CSCC(=O)c1ccc(Cl)cc1Cl)NC(=O)OC(C)(C)C (configuration not stated),?,-,-,?,-,?
CCOC(=O)c1sc(NC(=O)c2cc(-c3ccccc3C)nc3ccccc23)c(C#N)c1C,8.91µM,-,9.2µM,7.31µM,-83.5,8.91µM
COc1ccc(-c2coc3cc(OCCN4CCCCC4)ccc3c2=O)cc1,.,-,.,.,.,.
CSc1ccc(/C=N/Nc2nc(C)cc(=O)[nH]2)cc1,-,-,-,-,-,-
CC(C)c1ccc(OCC(=O)NOCc2ccccc2)cc1,.,-,.,.,.,.
COc1cccc(C2CN(c3ccc(F)cc3F)N=C2c2cccs2)c1OC (configuration not stated),-,-,16µM,?,-,-
CSc1nc2c(sc3ccccc32)c(=O)n1Cc1ccc(C)cc1,.,-,21µM,16µM,.,.
CCc1c(C(=O)NNC(=S)NCC2CCCO2)csc1C (configuration not stated),?,-,?,?,-,?
